The results in this text go back to PubChem BioAssay.

Molecules are shown by their SMILES. The source made the active and inactive calls. Unless noted, the rule behind the calls is not given here.

The subject of assay [1] is Wnt5a (protein binding on small-molecule microarray). In words: Wnt5a binders on small-molecule microarray, primary screen, biophysical, 635/667 nm fluorescence (AID 1142).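 Note: fluorescence read at 667 nm with signal to noise per printed feature.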 The conditions noted are these: 635 nm fluorescence, higher = more signal.
The nature of assay [2]: cell viability in Huh7 cells, primary screen, cytotoxicity control for HCV replication inhibitor project, CellTiter-Glo luminescence, basal, 48 h (AID 1143).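 Note: Huh7 hepatoma cells carrying a hepatitis C replication reporter with no stimulus; test concentration not given here.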 The following applies: Huh7 HCV replicon, higher = more signal, called active from +8 up or from −8 down.
Assay [3] in a line: P. aeruginosa biofilm formation inhibitors, primary screen, PAO1 strain, BacTiter-Glo luminescence, LB-PBS (AID 1144). The conditions noted are these: 12 h, higher = more signal.
Assay [4] in a line: CREB reporter modulators without forskolin, primary screen, cell-based, PC12, CRE-LacZ reporter, unstimulated (AID 1145). The following applies: no forskolin, luminescence, 4.5 h, higher = more signal, called active from +8 up or from −8 down.
Assay [5] in a line: CREB reporter modulators under forskolin, primary screen, cell-based, PC12, CRE-LacZ reporter, forskolin-stimulated (AID 1146).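 Note: PC12 cells with 6xCRE LacZ reporter stimulated by forskolin 10 µM; beta-galactosidase reporter signal reflecting CREB driven transcription.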 The following applies: luminescence, 4.5 h, higher = more signal, called active from +8 up or from −8 down.
Assay [6] concerns the target Streptavidin (Streptomyces avidinii) (UniProt P22629). In words: streptavidin binders on small-molecule microarray, primary screen, artefact control for SMM compound annotation, biophysical, 635/667 nm fluorescence (AID 1147).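 Note: signal reflects streptavidin binding to arrayed compounds as a control protein.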 The conditions noted are these: streptavidin binding, higher = more signal.
The nature of assay [7]: small-molecule binders of probe aInhba, primary screen, biochemical, small-molecule microarray, 635/667 nm fluorescence (AID 1148).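 Note: score merges 667nm spot fluorescence with signal-to-noise for antibody binding to printed compounds.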 The conditions noted are these: higher = more signal.
In assay [8] the target is Torsin-1A (Homo sapiens) (UniProt O14656). In words: torsin A binders from cell lysate, primary screen, small-molecule microarray, wild-type, 635/667 nm (AID 1149). The conditions noted are these: COS7 hTOR1A-WT lysate, 635 nm fluorescence, higher = more signal.
Chain of Torsin-1A (Homo sapiens) (O14656 whole entry, looked up): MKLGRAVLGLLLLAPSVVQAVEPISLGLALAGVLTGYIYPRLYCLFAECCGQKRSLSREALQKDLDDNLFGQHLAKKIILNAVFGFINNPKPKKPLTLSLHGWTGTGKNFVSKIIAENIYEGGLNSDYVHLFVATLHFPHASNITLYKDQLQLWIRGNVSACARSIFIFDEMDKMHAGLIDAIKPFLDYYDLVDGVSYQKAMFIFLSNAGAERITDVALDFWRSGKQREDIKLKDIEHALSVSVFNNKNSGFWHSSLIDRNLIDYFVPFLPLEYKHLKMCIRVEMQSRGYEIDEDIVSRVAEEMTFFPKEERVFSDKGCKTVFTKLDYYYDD
The target is the same in assay [9]. In words: small-molecule binders of mutant TOR1A in lysate, primary screen, cell lysate, small-molecule microarray, COS7 lysate, 635/667 nm fluorescence (AID 1150).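 Note: score pools 667 nm emission and signal to noise measuring lysate protein binding.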 The conditions noted are these: COS7 hTOR1A mutant lysate, 635 nm fluorescence, higher = more signal.
The test system of assay [10] is Sonic hedgehog protein (Shh). The assay is described as follows: small-molecule binders of Shh protein, primary screen, biochemical, small-molecule microarray, 635/667 nm fluorescence (AID 1151).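 Note: Shh protein binding to compounds spotted on small-molecule microarray slides; score combines spot fluorescence intensity with signal-to-noise across triplicate slides.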 The following applies: small-molecule microarray binding, 635 nm fluorescence; higher = more signal.
The nature of assay [11]: E. coli DRC41 culture turbidity changes, primary screen, E. coli filamentation inducer project, strain DRC41, OD650, 48 h (AID 1152).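 Note: E. coli MC1000 strain DRC41 lacking acrAB efflux pump and sulA.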 The following applies: E. coli DRC41 (acrAB sulA), higher = more signal, called active from +8 up or from −8 down.
Assay [12] is described as follows: small-molecule binders of probe aLefty1, primary screen, biochemical, small-molecule microarray, 635/667 nm fluorescence (AID 1153).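 Note: score merges spot fluorescence with signal-to-noise ratio from the scanned slide images.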 The following applies: higher = more signal.
Assay [13] can be described thus: PSAC antagonists in infected red cells, primary screen, cell-based, P. falciparum Indochina, OD700, 1 h (AID 1154). The conditions noted are these: P. falciparum Indochina infected RBC osmotic lysis, higher = more signal, called active from +8 up or from −8 down.
Assay [14] is described as follows: PSAC antagonists in infected red cells, primary screen, cell-based, P. falciparum Indochina, OD700, 2 h (AID 1155).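 Note: lysis reports solute entry through the parasite surface anion channel PSAC; channel blockers reduce lysis of infected cells.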 The conditions noted are these: P. falciparum Indochina infected erythrocytes, osmotic lysis OD700; higher = more signal, called active from +8 up or from −8 down.
Assay [15] in a line: osmotic lysis modulators in infected erythrocytes, primary screen, PSAC antagonist project, cell-based, P. falciparum Indochina, OD700, 3 h (AID 1156). The following applies: higher = more signal, called active from +8 up or from −8 down.
Assay [16] can be described thus: PSAC antagonists in infected red cells, primary screen, cell-based, P. falciparum Indochina, OD700, 18 h (AID 1157). The following applies: P. falciparum Indochina infected erythrocytes, osmotic lysis OD700, 18 h; higher = more signal, called active from +8 up or from −8 down.
Assay [17] in a line: modulators of S6 phosphorylation in cells, primary screen, cell-based, A549, cytoblot, luminescence, serum-stimulated (AID 1158).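 Note: serum-stimulated A549 lung adenocarcinoma cells; signal is phosphorylated S6 detected by cytoblot immunostaining with HRP secondary.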 The conditions noted are these: A549 phospho-S6 cytoblot, 5 h, higher = more signal.
Assay [18] deals with NADPH oxidase 2 (Homo sapiens) (UniProt P04839). The assay is described as follows: NOX2-dependent H2O2 signal modulators, primary screen, NOX inhibitor project, cell-based, HEK293-NOX2, PMA-stimulated, Amplex Red fluorescence (AID 1159). Note: test concentration not given here. The conditions noted are these: 45 min, higher = more signal, called active from +8 up or from −8 down.
Chain of NADPH oxidase 2 (Homo sapiens) (P04839 whole entry, looked up): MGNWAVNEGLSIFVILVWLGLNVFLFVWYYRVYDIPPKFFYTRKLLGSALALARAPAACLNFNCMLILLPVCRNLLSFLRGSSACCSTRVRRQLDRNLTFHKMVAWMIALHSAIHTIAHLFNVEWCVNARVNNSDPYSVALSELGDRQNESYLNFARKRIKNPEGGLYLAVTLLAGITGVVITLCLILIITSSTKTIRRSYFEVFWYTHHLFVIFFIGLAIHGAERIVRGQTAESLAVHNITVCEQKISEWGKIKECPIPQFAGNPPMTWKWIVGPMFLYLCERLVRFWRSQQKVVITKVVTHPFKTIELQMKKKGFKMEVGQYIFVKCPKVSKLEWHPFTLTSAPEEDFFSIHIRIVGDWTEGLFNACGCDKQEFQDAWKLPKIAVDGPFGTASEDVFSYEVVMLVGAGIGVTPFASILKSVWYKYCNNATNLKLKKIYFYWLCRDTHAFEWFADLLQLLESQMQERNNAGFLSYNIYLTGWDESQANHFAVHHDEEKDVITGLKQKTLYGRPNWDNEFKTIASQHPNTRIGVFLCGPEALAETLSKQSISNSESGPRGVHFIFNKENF
Assay [19] concerns the target NADPH oxidase 4 (Homo sapiens) (UniProt Q9NPH5). In words: NOX4-dependent H2O2 signal modulators, primary screen, NOX inhibitor project, cell-based, HEK293-NOX4, tetracycline-induced, Amplex Red fluorescence (AID 1160). The following applies: 45 min, higher = more signal, called active from +8 up or from −8 down.
Assay [20] addresses NADPH oxidase 5 (Homo sapiens) (UniProt Q96PH1). In words: NOX5-dependent H2O2 signal modulators, primary screen, NOX inhibitor project, cell-based, HEK293-NOX5, Amplex Red fluorescence (AID 1161). The following applies: HEK293-NOX5, ionomycin, 45 min, higher = more signal.

Chain of Streptavidin (Streptomyces avidinii) (P22629 whole entry, looked up): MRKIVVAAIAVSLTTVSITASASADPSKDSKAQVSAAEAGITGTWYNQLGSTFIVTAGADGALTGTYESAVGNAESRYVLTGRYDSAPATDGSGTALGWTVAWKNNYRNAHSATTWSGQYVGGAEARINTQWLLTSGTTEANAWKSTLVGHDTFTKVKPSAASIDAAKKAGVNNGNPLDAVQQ
Chain of NADPH oxidase 5 (Homo sapiens) (Q96PH1 whole entry, looked up): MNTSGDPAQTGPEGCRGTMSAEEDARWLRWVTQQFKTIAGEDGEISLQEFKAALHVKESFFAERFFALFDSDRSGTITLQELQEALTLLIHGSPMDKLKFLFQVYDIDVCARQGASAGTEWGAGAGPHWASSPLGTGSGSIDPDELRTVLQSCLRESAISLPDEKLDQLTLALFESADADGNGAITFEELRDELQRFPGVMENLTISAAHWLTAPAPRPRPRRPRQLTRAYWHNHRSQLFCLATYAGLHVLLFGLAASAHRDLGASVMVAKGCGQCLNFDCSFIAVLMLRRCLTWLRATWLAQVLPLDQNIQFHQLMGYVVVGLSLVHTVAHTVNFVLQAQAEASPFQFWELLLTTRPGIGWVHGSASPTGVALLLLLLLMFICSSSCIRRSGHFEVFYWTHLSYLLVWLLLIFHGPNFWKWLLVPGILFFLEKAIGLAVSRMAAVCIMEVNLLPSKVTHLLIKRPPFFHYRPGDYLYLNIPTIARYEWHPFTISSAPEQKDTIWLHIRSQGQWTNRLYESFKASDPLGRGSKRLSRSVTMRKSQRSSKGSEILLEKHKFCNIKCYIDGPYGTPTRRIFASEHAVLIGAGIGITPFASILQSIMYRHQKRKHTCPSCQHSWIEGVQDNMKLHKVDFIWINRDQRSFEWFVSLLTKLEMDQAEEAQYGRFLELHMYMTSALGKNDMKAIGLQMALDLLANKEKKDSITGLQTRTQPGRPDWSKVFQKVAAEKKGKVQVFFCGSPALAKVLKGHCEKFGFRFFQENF
Chain of NADPH oxidase 4 (Homo sapiens) (Q9NPH5 whole entry, looked up): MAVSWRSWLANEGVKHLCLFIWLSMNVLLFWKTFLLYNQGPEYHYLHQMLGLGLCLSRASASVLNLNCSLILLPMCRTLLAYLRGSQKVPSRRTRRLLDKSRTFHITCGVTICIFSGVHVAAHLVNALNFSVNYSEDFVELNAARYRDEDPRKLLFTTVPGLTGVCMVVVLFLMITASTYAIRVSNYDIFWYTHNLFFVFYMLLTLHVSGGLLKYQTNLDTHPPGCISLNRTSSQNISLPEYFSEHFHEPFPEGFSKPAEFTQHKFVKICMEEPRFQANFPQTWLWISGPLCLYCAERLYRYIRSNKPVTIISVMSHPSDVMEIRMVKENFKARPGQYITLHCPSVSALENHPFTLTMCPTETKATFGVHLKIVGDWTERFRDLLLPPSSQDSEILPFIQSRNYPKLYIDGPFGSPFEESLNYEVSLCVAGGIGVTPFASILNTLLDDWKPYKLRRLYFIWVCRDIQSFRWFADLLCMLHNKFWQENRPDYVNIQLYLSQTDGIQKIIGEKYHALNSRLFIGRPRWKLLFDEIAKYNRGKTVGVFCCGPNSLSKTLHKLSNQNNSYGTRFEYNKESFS

For the compound `CC(=O)c1ccc(C(O)C2C=CC3C(=O)N(c4ccccc4)C(=O)C3N2Nc2ccc(C#N)cc2)cc1` (stereo not given), the composite z-score in [1] is -0.14; in assay [6] it was 1.14; in [7] it was 0.0422; in [8] it was -0.167; in assay [9], 0.261; in assay [10], -0.964. In [12], this compound showed a composite z-score of 0.192. The z-score in [2] is 0.338 (inactive); in [3] it was -0.864 (inactive); in [4], 1.19 (inactive); in assay [5], 0.574 (inactive); in assay [11] it was -1.54 (inactive); in assay [13], 18 (active). In addition, the z-score is 2.58 (inactive) in assay [14]; 1.27 (inactive) in assay [15]; 1.44 (inactive) in assay [16]; -1.15 in [17]; -2.48 (inactive) in [18]; -5.89 (inactive) in assay [19]. Moreover, in assay [20], the z-score was -4.43.

Turning to `COCCCNC(=O)[C@]1(CCS(=O)(=O)c2ccccc2)N=C(c2ccc(OCCCO)cc2)O[C@@H]1c1ccccc1CN=[N+]=[N-]`, the composite z-score in assay [1] was determined as 1.31; in [6], 2.07; in assay [7], 0.424; in [8] it was 1.35; in assay [9], 0.738; in [10], 0.36. Besides, the composite z-score in [12] is 1.35. The z-score is -0.635 (inactive) in assay [2]; 0.267 (inactive) in assay [3]; -0.781 (inactive) in assay [4]; -0.969 (inactive) in [5]; 0.704 (inactive) in assay [11]; 24.6 (active) in assay [13]. Moreover, the z-score in [14] is 10.3 (active); in assay [15], 1.41 (inactive); in [16], 1.8 (inactive); in assay [17] it was -0.377; in [18], 0.826 (inactive); in assay [19], 1.78 (inactive). In addition, the z-score in assay [20] was 1.97.

For `CC(CO)N1C(=O)[C@@H]2[C@H]3C(=O)OCC=C[C@H]3OC23C=CCN(CCN2CCOCC2)C(=O)[C@@H]13` (stereo not given in full), the composite z-score in assay [1] is 0.0471; in assay [6] it was -0.418; in [7], -0.314; in assay [8], -0.829; in [9] it was -0.475; in assay [10], 1.65. In addition, the composite z-score in assay [12] is -0.482. The z-score in assay [2] is -0.62 (inactive); in [3], 1.3 (inactive); in [4] it was 0.463 (inactive); in assay [5], 0.0027 (inactive); in assay [11], -1.06 (inactive); in assay [13], 0.158 (inactive). For the same compound, the z-score in assay [14] was -0.358 (inactive); in assay [15] it was -0.0103 (inactive); in [16] it was -0.255 (inactive); in assay [17] it was -0.471; in assay [18], 0.381 (inactive); in assay [19] it was 0.194 (inactive). The compound also registered a z-score in [20] of 1.2.

As to `COC(=O)[C@@]1(Cc2ccccc2N=[N+]=[N-])N=C(c2ccc(OCCCO)cc2)O[C@H]1c1ccccc1N=[N+]=[N-]`, the composite z-score was 0.323 in assay [1]; 0.169 in assay [6]; 0.221 in assay [7]; -0.266 in assay [8]; 0.0067 in [9]; 0.58 in assay [10]. Further, the composite z-score in [12] was 0.373. Besides, the z-score in assay [2] was -5.44 (inactive); in assay [3] it was -0.455 (inactive); in [4] it was 1.53 (inactive); in [5], 0.237 (inactive); in [11] it was 1.24 (inactive); in assay [13] it was 24.9 (active). For the same compound, the z-score in assay [14] was 13.3 (active); in assay [15], 0.531 (inactive); in assay [16] it was 3.93 (inactive); in assay [17] it was 0.342; in assay [18], -1.58 (inactive); in [19], 0.802 (inactive). Also, the z-score in [20] is -0.833.

Regarding `CC(C)[Si](C#C[Si](C(C)C)(C(C)C)C(C)C)(O[C@H](C)c1cn([C@H](CO)Cc2ccccc2)nn1)C(C)C`, the composite z-score in [1] is -0.0305; in assay [6], 0.291; in assay [7], -0.234; in assay [8] it was 0.238; in [9] it was 0.144; in assay [10], 0.341. Besides, the composite z-score in assay [12] is -0.212. Moreover, the z-score is -0.43 (inactive) in assay [2]; -1.52 (inactive) in assay [3]; -0.463 (inactive) in assay [4]; -0.531 (inactive) in [5]; 2.09 (inactive) in [11]; 0.532 (inactive) in [13]. Besides, the z-score in assay [14] is 0.655 (inactive); in [15] it was -0.116 (inactive); in assay [16] it was 0.359 (inactive); in assay [17], 0.479; in assay [18], -1.96 (inactive); in assay [19] it was 0.188 (inactive). The compound further gave a z-score in assay [20] of 0.0884.

With `O=C1N(Cc2ccccc2)Cc2ccccc2[C@@H]2OC(c3ccc(OCCCO)cc3)=N[C@]12CCS(=O)(=O)c1ccccc1`, the composite z-score in assay [1] is 0.534; in assay [6] it was 0.379; in [7], 0.0742; in assay [8], 0.529; in [9], 0.489; in assay [10] it was 1.42. For the same compound, the composite z-score in assay [12] was 0.547. Besides, the z-score is -2.33 (inactive) in assay [2]; 0.245 (inactive) in assay [3]; 3.78 (inactive) in [4]; -0.832 (inactive) in assay [5]; -0.715 (inactive) in assay [11]; 21.2 (active) in assay [13]. For the same compound, the z-score in assay [14] is 4.09 (inactive); in [15], 2.99 (inactive); in assay [16], 0.492 (inactive); in [17], 0.0549; in assay [18] it was -0.146 (inactive); in assay [19], 1.23 (inactive). Besides, in [20], the z-score is 1.03.

`CC1CC/C=C\[C@H]2OC34C=CCN(c5ccc(Cl)cc5)C(=O)[C@H]3N(CCCCCO)C(=O)[C@]4(C)C2C(=O)O1` (stereo not given in full): the composite z-score in assay [1] was -0.793; in assay [6], -1.18; in [7] it was -0.251; in assay [8] it was -2.18; in assay [9], -1.48; in assay [10], -0.449. In [12], this compound showed a composite z-score of -0.101. For the same compound, the z-score in [2] is 0.504 (inactive); in assay [3], 0.454 (inactive); in assay [4], 0.329 (inactive); in assay [5], -0.75 (inactive); in assay [11] it was -0.351 (inactive); in assay [13] it was -0.585 (inactive). Besides, the z-score in [14] was 0.231 (inactive); in assay [15] it was -0.175 (inactive); in assay [16], 0.0119 (inactive); in assay [17] it was -0.157; in [18] it was 0.57 (inactive); in assay [19], -0.261 (inactive). In assay [20], this compound gave a z-score of 1.05.

With `CN(C)C(=O)C1N=C(c2ccc(OCCCO)cc2)N(c2ccccc2)O1` (stereo not given), the composite z-score in assay [1] was 1.15; in assay [6], -0.151; in assay [7], 0.0658; in assay [8], 1.19; in assay [9], 1.56; in assay [10], 2.03. The compound also registered a composite z-score in assay [12] of 0.0509. The z-score in [2] is -1.17 (inactive); in [3], 0.265 (inactive); in assay [4] it was 0.0451 (inactive); in assay [5] it was -0.102 (inactive); in assay [11], 0.975 (inactive); in [13] it was 18.3 (active). Besides, the z-score is 2.14 (inactive) in assay [14]; 0.0521 (inactive) in assay [15]; 0.325 (inactive) in [16]; 0.296 in assay [17]; -4.12 (inactive) in assay [18]; -0.509 (inactive) in assay [19]. The z-score in [20] was -1.12.
